# Data: PubChem BioAssay (Tox21)
# Values without a mark were called inactive. Records with an inconclusive call do not appear. A call without a number means that no potency is given here. The source made the active and inactive calls. Unless noted, the call rests on the fitted dose curve; in most records, active means well fitted curve in the direction sought with a large enough effect in the repeat runs; inconclusive means weak or mixed curves; inactive means no such curve, though single readings can be large; an effect the other way counts as inactive or inconclusive.
# Columns and labels:
# [1] = qHTS assay for small molecule agonists of the p53 signaling pathway (AID 651631; calls by dose curve; further: nearly all actives have a fitted effect of over 15% in size; further: potency means the concentration at half of the fitted maximal effect)
# How it was run: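 Quantitative high-throughput format: 4,000 p53RE-bla HCT-116 cells/well, 5 h pre-incubation, 16 h compound exposure at 37 °C, 2 h room-temperature substrate step, fluorescence intensity measured.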
# [2] = qHTS assay for small molecules that induce genotoxicity in human embryonic kidney cells expressing luciferase-tagged ATAD5 (AID 651632); further: nearly all actives have a fitted effect of over 15% in size; further: potency means the concentration at half of the fitted maximal effect
# How it was run: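 Concentration-response screen for ATAD5 upregulation in HEK293T luciferase reporter cells; 16 hr treatment at 37C, then luminescence after 30 min with Amplite at room temperature.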
# [3] = qHTS assay for small molecule agonists of the p53 signaling pathway - cell viability (AID 651633; calls by dose curve;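 further: p53RE-bla HCT reporter cells with a stable beta-lactamase p53 reporter; series mostly up to about 83 µM; nearly all actives have a fitted effect of over 30% in size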)
# How it was run: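 p53RE-bla cells, seeded at 4,000 per well and rested 5 h at 37 C/5% CO2, received compounds in DMSO for 16 h at 37 C. CellTiter-Glo was then added, and luminescence was read after 30 min at room temperature to gauge cytotoxicity.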
# [4] = qHTS assay for small molecule disruptors of the mitochondrial membrane potential - cell viability (AID 720634; calls by dose curve;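 further: human HepG2 liver cancer cells; series mostly up to about 83 µM; nearly all actives have a fitted effect of over 20% in size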)
# How it was run: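 In this qHTS format, HepG2 cells plated overnight were pinned with compound, incubated 1 hr, and assayed for ATP luminescence with CellTiter-Glo after m-MPI dye addition.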
# [5] = qHTS assay for small molecule disruptors of the mitochondrial membrane potential (AID 720635); further: potency means the concentration at half of the fitted maximal effect
# How it was run: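 HepG2 cells (2,000/well) attached overnight at 37C, then took compound for 1 hr at 37C, 5% CO2. Mito-MPS dye was added for 30 min; fluorescence was read at 490/535 nm (monomers) and 540/590 nm (aggregates).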
# [6] = qHTS assay to test for compound auto fluorescence at 590 nm (red) in HepG2 cells (AID 720674)
# How it was run: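 Intrinsic compound fluorescence in the red window (Ex/Em 540/590 nm) is measured in attached HepG2 cells exposed for 1 hr, DMSO vehicle as baseline, benchmarked to Rose Bengal sodium.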
# [7] = qHTS assay to test for compound auto fluorescence at 535 nm (green) in HepG2 cells (AID 720675)
# [8] = qHTS assay to test for compound auto fluorescence at 460 nm (blue) in HEK293 cells (AID 720678)
# How it was run: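 After cell attachment (4-5 hr, 37C), compounds were pinned onto HEK293 monolayers in 10% dialyzed FBS medium. The blue channel (405/460 nm) was read following overnight culture. Equivalency was calculated against triamterene.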
# [9] = qHTS assay to test for compound auto fluorescence at 590 nm (red) in HEK293 cells (AID 720679)
# How it was run: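 Plates of HEK293 cells (10% dialyzed FBS) are treated with 23 nL compound or DMSO vehicle after a 4-5 hr attachment period, incubated overnight at 37C, and read for red fluorescence at 540/590nm.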
# [10] = qHTS assay to test for compound auto fluorescence at 535 nm (green) in HEK293 cells (AID 720680)
# [11] = qHTS assay to test for compound auto fluorescence at 460 nm (blue) in HEK293 cell free culture (AID 720681)
# How it was run: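 Test compounds were pinned into cell-free culture medium (DMEM with 10% FBS) and fluorescence was read directly at Ex/Em 405/460 nm. Signals were expressed as fluorescence equivalents of triamterene, with DMSO vehicle as control.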
# [12] = qHTS assay to test for compound auto fluorescence at 535 nm (green) in HEK293 cell free culture (AID 720682)
# How it was run: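 Measurement is a direct plate read of green fluorescence (485 nm in, 535 nm out) after compound addition to serum-supplemented DMEM lacking cells, with fluorescein used to express intensities.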
# [13] = qHTS assay to test for compound auto fluorescence at 590 nm (red) in HEK293 cell free culture (AID 720683)
# How it was run: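 Tox21 10K library compounds were pinned into cell-free DMEM with 10% FBS and fluorescence was read at excitation 540 nm. Activity is expressed as Rose Bengal sodium equivalency.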
# [14] = qHTS assay to test for compound auto fluorescence at 590 nm (red) in HepG2 cell free culture (AID 720684)
# How it was run: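 Ex 540 / Em 590 nm read of compound in cell-free MEM (10% FBS). Rose Bengal sodium reference.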
# [15] = qHTS assay to test for compound auto fluorescence at 460 nm (blue) in HepG2 cell free culture (AID 720685)
# How it was run: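 Cell-free plates of MEM plus 10% FBS received 23 nL compound or DMSO vehicle; blue-channel (405/460 nm) intensity scored against triamterene as reference fluorophore.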
# [16] = qHTS assay to test for compound auto fluorescence at 535 nm (green) in HepG2 cell free culture (AID 720686)
# [17] = qHTS assay to test for compound auto fluorescence at 460 nm (blue) in HepG2 cells (AID 720687)
# How it was run: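 Cells (2,000/well in MEM with 10% FBS) attached overnight at 37 C, then were exposed to compound or DMSO for 1 hr at 37 C, 5% CO2. Fluorescence read at Ex/Em 405/460 nm, expressed as triamterene-equivalent signal.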
# [18] = target: Glucocorticoid receptor (Homo sapiens) (UniProt P04150); assay: qHTS assay to identify small molecule agonists of the glucocorticoid receptor (GR) signaling pathway (AID 720691; active means well fitted activation curve with a large enough effect in the signal ratio in the repeat runs, not every such curve was filed as active; the % refers to the signal ratio)
# Sequence of Glucocorticoid receptor (Homo sapiens) (P04150 whole entry, looked up): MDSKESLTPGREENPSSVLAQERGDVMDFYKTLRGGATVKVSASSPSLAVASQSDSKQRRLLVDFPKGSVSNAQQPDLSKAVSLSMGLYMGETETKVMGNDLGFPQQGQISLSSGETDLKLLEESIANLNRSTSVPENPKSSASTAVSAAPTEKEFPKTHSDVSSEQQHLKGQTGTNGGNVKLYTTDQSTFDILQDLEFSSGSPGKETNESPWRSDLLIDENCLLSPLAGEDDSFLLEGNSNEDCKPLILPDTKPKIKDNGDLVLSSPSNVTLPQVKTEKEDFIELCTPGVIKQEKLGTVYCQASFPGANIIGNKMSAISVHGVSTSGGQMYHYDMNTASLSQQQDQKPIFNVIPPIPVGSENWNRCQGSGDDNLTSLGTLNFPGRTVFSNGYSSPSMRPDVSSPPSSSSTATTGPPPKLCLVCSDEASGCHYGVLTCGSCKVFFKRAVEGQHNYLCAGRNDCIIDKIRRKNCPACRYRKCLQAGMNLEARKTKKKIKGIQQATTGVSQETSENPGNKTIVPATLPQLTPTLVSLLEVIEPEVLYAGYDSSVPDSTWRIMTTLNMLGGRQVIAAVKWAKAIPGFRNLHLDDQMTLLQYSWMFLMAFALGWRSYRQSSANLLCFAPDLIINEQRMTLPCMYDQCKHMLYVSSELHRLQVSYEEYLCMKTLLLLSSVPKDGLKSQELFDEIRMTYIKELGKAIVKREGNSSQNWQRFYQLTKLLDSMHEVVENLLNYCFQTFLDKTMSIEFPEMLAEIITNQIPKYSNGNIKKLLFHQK
# How it was run: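 Measures GR pathway activation through a GRE-beta-lactamase reporter stably integrated in HeLa cells, with 18 h compound treatment at 37 C and fluorescence detection using a FRET substrate.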
# [19] = target: Glucocorticoid receptor (Homo sapiens) (UniProt P04150); assay: qHTS assay to identify small molecule antagonists of the glucocorticoid receptor (GR) signaling pathway (AID 720692; active means well fitted inhibition curve with a large enough effect in the signal ratio in the repeat runs, not every such curve was filed as active; the % refers to the signal ratio)
# How it was run: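 Tox21 10K library screened in concentration-response for blockade of dexamethasone (5 nM final)-induced GRE-bla reporter activity in HeLa cells; 18 h treatment, fluorescence read.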
# [20] = qHTS assay for small molecules that induce genotoxicity in human embryonic kidney cells expressing luciferase-tagged ATAD5 - cell viability (AID 651634; calls by dose curve; further: nearly all actives have a fitted effect of over 25% in size; further: potency means the concentration at half of the fitted maximal effect)
# How it was run: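 15.5 hr compound or vehicle exposure of HEK293T cells expressing luciferase-tagged ATAD5 at 37C; live-cell protease activity is read by fluorescence after 30 min of CellTiter-Fluor.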
compound,measurement,setting,value
O=C(O)O,activation,[1],-6.09% [at 8.3 µM]
same,activation,[2],4.66% [at 8.08 µM]
same,"activity change, negative = cytotoxicity",[3],14.5% [at 8.08 µM]
same,"activity change, negative = cytotoxicity",[4],7.92% [at 8.08 µM]
same,"ratio activity, negative = MMP loss",[5],7.15% [at 8.08 µM]
same,"fluorescence, relative to Rose Bengal",[6],-0.453% [at 3.72 µM]
same,"fluorescence, % of fluorescein control",[7],-0.0364% [at 3.72 µM]
same,"fluorescence, % of triamterene",[8],-0.0075% [at 3.72 µM]
same,"fluorescence, % of fluorescent control",[9],0.462% [at 3.72 µM]
same,"fluorescence, % of fluorescein",[10],-0.0067% [at 3.72 µM]
same,"fluorescence, % of fluorescent control",[11],0.0957% [at 3.72 µM]
same,activity change,[12],"-0.0576% [at 3.72 µM, stronger effect = higher value]"
same,"fluorescence, % of fluorescent control",[13],-0.0236% [at 3.72 µM]
same,"fluorescence, % of Rose Bengal",[14],0.0094% [at 3.72 µM]
same,"fluorescence, % of fluorescent control",[15],0.0077% [at 3.72 µM]
same,"fluorescence, % of fluorescein control",[16],0.0195% [at 3.72 µM]
same,"fluorescence, % of fluorescent control",[17],-0.0691% [at 3.72 µM]
same,activation,[18],-0.133% [at 6.9 µM]
same,"activity change, negative = inhibition",[19],-1.88% [at 7.04 µM]
CCCCOC(=O)CO,Potency,[1],inactive
same,Potency,[2],inactive
same,Potency,[3],inactive
same,Potency,[4],inactive
same,Potency,[5],inactive
same,Potency,[6],inactive
same,Potency,[7],inactive
same,Potency,[9],inactive
same,Potency,[10],inactive
same,Potency,[11],inactive
same,Potency,[12],inactive
same,Potency,[14],inactive
same,Potency,[15],inactive
same,Potency,[16],inactive
same,Potency,[17],inactive
same,Potency,[18],inactive
same,Potency,[19],inactive
CNC(=O)c1ccccc1Sc1ccc2c(/C=C/c3ccccn3)n[nH]c2c1,Potency,[1],750 nM (active)
same,Potency,[2],237 nM (active)
same,Potency,[3],inactive
same,Potency,[20],13300 nM (active)
same,Potency,[5],2370 nM (active)
same,Potency,[7],inactive
same,Potency,[8],inactive
same,Potency,[9],inactive
same,Potency,[10],inactive
same,Potency,[11],inactive
same,Potency,[12],inactive
same,Potency,[14],inactive
same,Potency,[15],inactive
same,Potency,[16],inactive
same,Potency,[17],inactive
same,Potency,[19],inactive
COc1cccc(OC)c1C(=O)O,Potency,[1],inactive
same,Potency,[2],inactive
same,Potency,[3],inactive
same,Potency,[4],inactive
same,Potency,[5],inactive
same,Potency,[6],inactive
same,Potency,[7],inactive
same,Potency,[9],inactive
same,Potency,[10],inactive
same,Potency,[11],inactive
same,Potency,[12],inactive
same,Potency,[13],inactive
same,Potency,[14],inactive
same,Potency,[15],inactive
same,Potency,[16],inactive
same,Potency,[17],inactive
same,Potency,[18],inactive
same,Potency,[19],inactive
O=C1CCCCCCCCCCCCCCCO1,Potency,[1],inactive
same,Potency,[2],inactive
same,Potency,[3],inactive
same,Potency,[4],inactive
same,Potency,[5],inactive
same,Potency,[7],inactive
same,Potency,[8],inactive
same,Potency,[9],inactive
same,Potency,[10],inactive
same,Potency,[11],inactive
same,Potency,[12],inactive
same,Potency,[13],inactive
same,Potency,[14],inactive
same,Potency,[15],inactive
same,Potency,[16],inactive
same,Potency,[17],inactive
same,Potency,[18],inactive
C=Cc1cccc(C)c1,Potency,[1],inactive
same,Potency,[2],inactive
same,Potency,[3],inactive
same,Potency,[4],inactive
same,Potency,[6],inactive
same,Potency,[7],inactive
same,Potency,[8],inactive
same,Potency,[9],inactive
same,Potency,[10],inactive
same,Potency,[11],inactive
same,Potency,[12],inactive
same,Potency,[14],inactive
same,Potency,[15],inactive
same,Potency,[16],inactive
same,Potency,[18],inactive
CC(C)(c1cc(Br)c(OCC(Br)CBr)c(Br)c1)c1cc(Br)c(OCC(Br)CBr)c(Br)c1 (centres undefined),Potency,[1],inactive
same,Potency,[2],inactive
same,Potency,[3],inactive
same,Potency,[20],inactive
same,Potency,[6],inactive
same,Potency,[7],inactive
same,Potency,[9],inactive
same,Potency,[10],inactive
same,Potency,[11],inactive
same,Potency,[12],inactive
same,Potency,[13],inactive
same,Potency,[14],inactive
same,Potency,[15],inactive
same,Potency,[16],inactive
same,Potency,[17],inactive
same,Potency,[18],inactive
same,Potency,[19],inactive
